From paper PMC4336329 (PLoS ONE, 2015)
About 14,000 (4.5%) of roughly 310,000 compounds showed an effect of 50% or more. Effects have a minus sign here. Shown is part of a subset that was picked to be rich in strong results.

Target: human ether-à-go-go-related gene (hERG) potassium channel (human, UniProt Q12809)
Test: primary screen, population patch clamp on CHO cells stably expressing hERG; higher = less effect of the substance
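Further: peak tail current of the secondary pulse compared with the same well before compound.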

Chain of human ether-à-go-go-related gene (hERG) potassium channel (Q12809 whole entry, looked up): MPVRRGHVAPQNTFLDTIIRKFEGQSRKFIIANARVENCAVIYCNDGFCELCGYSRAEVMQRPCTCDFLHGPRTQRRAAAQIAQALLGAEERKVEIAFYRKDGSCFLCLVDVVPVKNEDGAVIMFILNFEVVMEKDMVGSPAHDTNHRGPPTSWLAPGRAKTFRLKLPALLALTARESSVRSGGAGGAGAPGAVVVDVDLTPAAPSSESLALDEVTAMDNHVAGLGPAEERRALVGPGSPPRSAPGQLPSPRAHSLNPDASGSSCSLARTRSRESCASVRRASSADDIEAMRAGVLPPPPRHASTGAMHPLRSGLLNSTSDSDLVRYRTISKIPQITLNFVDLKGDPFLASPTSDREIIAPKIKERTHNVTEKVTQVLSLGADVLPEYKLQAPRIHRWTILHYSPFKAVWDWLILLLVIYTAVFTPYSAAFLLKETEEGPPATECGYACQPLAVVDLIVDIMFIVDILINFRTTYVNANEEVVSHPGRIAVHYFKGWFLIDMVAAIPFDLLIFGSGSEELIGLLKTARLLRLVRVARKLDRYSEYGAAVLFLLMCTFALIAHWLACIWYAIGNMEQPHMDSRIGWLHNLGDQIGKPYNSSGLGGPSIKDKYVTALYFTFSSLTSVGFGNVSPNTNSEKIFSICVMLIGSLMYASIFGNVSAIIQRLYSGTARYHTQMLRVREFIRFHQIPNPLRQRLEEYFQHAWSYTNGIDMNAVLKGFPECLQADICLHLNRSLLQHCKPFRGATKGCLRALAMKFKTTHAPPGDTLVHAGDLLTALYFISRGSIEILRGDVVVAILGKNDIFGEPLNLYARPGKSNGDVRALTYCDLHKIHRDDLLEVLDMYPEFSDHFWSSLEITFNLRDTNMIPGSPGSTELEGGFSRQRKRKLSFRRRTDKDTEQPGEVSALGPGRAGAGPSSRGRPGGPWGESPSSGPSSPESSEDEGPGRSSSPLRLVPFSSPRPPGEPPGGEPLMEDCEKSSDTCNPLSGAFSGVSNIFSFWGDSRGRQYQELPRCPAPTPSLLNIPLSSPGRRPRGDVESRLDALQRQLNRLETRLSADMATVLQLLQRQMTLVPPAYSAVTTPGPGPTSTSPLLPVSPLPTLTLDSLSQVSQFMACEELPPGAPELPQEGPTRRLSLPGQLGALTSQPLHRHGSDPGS

Q: How did the “hERG current change (%, negative = inhibition) at 10uM” value turn out when `Cc1ccc(C(=O)N/C(=C/c2ccc(Cl)cc2)C(=O)N2CCOCC2)cc1` was run?
A: Its value is -32.6%.

Q: How did the “hERG current change (%, negative = inhibition) at 10uM” value turn out when `Cc1ccc(NC(=O)N2CCN(C(=O)C3CCCO3)CC2)cc1` (stereo not shown) was run?
A: Its value is 9.64%.

Q: With `Cc1cccc(NC(=O)CNC(=O)COc2ccc(-c3ccc(C#N)cc3)cc2)c1C` as the compound, how does the “hERG current change (%, negative = inhibition) at 10uM” value read?
A: The value was 4.86%.

Q: `CCC(c1nnnn1Cc1ccco1)N1CCN(C(=O)c2ccco2)CC1.Cl` (stereo not shown) was tested. Which “hERG current change (%, negative = inhibition) at 10uM” value did it give?
A: Its value is -20.6%.

Q: How did the “hERG current change (%, negative = inhibition) at 10uM” value turn out when `CCN1CCN(c2ccc(S(=O)(=O)N3CCOCC3)cc2NC(=O)/C=C/c2ccc([N+](=O)[O-])cc2)CC1` was run?
A: The value was -71.8%.

Q: Which “hERG current change (%, negative = inhibition) at 10uM” value does the source give for `CCCN1CCC(NC23CC4CC(CC(C4)C2)C3)CC1` here?
A: The value was 22.1%.

Q: How did the “hERG current change (%, negative = inhibition) at 10uM” value turn out when `CCOC(=O)N1CCN(C(=O)c2cc3cc(Cl)ccc3[nH]2)CC1` was run?
A: Its value is -15.7%.

Q: How did the “hERG current change (%, negative = inhibition) at 10uM” value turn out when `CCCCOC(=O)C1=C(C)NC(=O)NC1c1ccc(N(C)C)cc1` (stereo not shown) was run?
A: The value was 21.7%.

Q: `CCOC(=O)C1CCCN(Cc2nc3ccc([N+](=O)[O-])cc3c(=O)n2-c2ccc(OC)cc2OC)C1` (stereo not shown) was tested. Which “hERG current change (%, negative = inhibition) at 10uM” value did it give?
A: Its value is -28.9%.

Q: With `CCN1CCN(CCCNC(=O)CCC(=O)N2CC(C)Oc3ccc(C)cc32)CC1` (stereo not shown) as the compound, how does the “hERG current change (%, negative = inhibition) at 10uM” value read?
A: The value was -12.5%.

Q: With `CCc1cc(C(=O)N2CCc3c([nH]c4ccccc34)C2c2ccc(OC)cc2F)no1` (stereo not shown) as the compound, how does the “hERG current change (%, negative = inhibition) at 10uM” value read?
A: Its value is 15.7%.

Q: Which “hERG current change (%, negative = inhibition) at 10uM” value does the source give for `Cc1ccc(Cl)cc1N1CCN(CC(O)COCc2ccco2)CC1.O=C(O)C(=O)O` (stereo not shown) here?
A: Its value is -73.1%.

Q: Which “hERG current change (%, negative = inhibition) at 10uM” value does the source give for `Cn1cccc1CC(=O)N/N=C/c1ccc([N+](=O)[O-])cc1` here?
A: The value was -1.88%.

Q: With `Cl.OCCNCc1cc(Br)ccc1OCc1ccc(Cl)cc1` as the compound, how does the “hERG current change (%, negative = inhibition) at 10uM” value read?
A: The value was -66.6%.

Q: `C/C(=C\[C@@H](NP(=O)(c1ccccc1)c1ccccc1)c1ccccc1)CO[Si](c1ccccc1)(c1ccccc1)C(C)(C)C` was tested. Which “hERG current change (%, negative = inhibition) at 10uM” value did it give?
A: The value was 5.58%.

Q: With `CCn1c(=O)c(C(=O)NCCc2ccccc2)c(O)c2ccccc21` as the compound, how does the “hERG current change (%, negative = inhibition) at 10uM” value read?
A: The value was 19.7%.

Q: How did the “hERG current change (%, negative = inhibition) at 10uM” value turn out when `COc1ccccc1Oc1ccccc1[N+](=O)[O-]` was run?
A: The value was 5.95%.

Q: `Cl.OC(COc1ccccc1)CN1CCN(CC(O)COc2ccccc2)CC1` (stereo not shown) was tested. Which “hERG current change (%, negative = inhibition) at 10uM” value did it give?
A: The value was -61.7%.

Q: Which “hERG current change (%, negative = inhibition) at 10uM” value does the source give for `Cc1ccc2nc(N(CCCN(C)C)C(=O)c3sc4ccccc4c3Cl)sc2c1.Cl` here?
A: Its value is -29.9%.

Q: How did the “hERG current change (%, negative = inhibition) at 10uM” value turn out when `CCn1c(COc2ccc(=O)n(-c3ccccc3)n2)nnc1SC` was run?
A: Its value is 2.39%.

Q: With `COc1cccc(CN2CCC(n3nccc3NC(=O)CCOc3ccccc3)CC2)c1` as the compound, how does the “hERG current change (%, negative = inhibition) at 10uM” value read?
A: Its value is -62%.

Q: With `CCN(C(=O)COC(=O)/C=C/c1ccco1)c1c(N)n(Cc2ccccc2)c(=O)[nH]c1=O` as the compound, how does the “hERG current change (%, negative = inhibition) at 10uM” value read?
A: Its value is -1.01%.

Q: With `COc1ccccc1CCNC(=O)C1CCC(=O)N(Cc2ccccc2OC)C1` (stereo not shown) as the compound, how does the “hERG current change (%, negative = inhibition) at 10uM” value read?
A: Its value is -13.2%.

Q: With `c1ccc(Cc2nc3ccccc3[nH]2)cc1` as the compound, how does the “hERG current change (%, negative = inhibition) at 10uM” value read?
A: Its value is -6.39%.

Q: `Cc1cc(C)cc(NC(=S)NCCN(C2CCCCC2)C2CCCC2)c1` was tested. Which “hERG current change (%, negative = inhibition) at 10uM” value did it give?
A: The value was -69.6%.

Q: How did the “hERG current change (%, negative = inhibition) at 10uM” value turn out when `CCCc1c(O)nc(SCC(=O)O)[nH]c1=O` was run?
A: The value was 67.7%.

Q: Which “hERG current change (%, negative = inhibition) at 10uM” value does the source give for `COc1cc(CO)cc(-c2cc(CO)cc(OC)c2OC)c1OC` here?
A: The value was 10.3%.

Q: How did the “hERG current change (%, negative = inhibition) at 10uM” value turn out when `O=C(OCc1cccc([N+](=O)[O-])c1)c1ccc[nH]c1=O` was run?
A: The value was 17.2%.

Q: `CCCCC(c1nnnn1Cc1ccco1)N1CCN(C(=O)c2ccco2)CC1.Cl` (stereo not shown) was tested. Which “hERG current change (%, negative = inhibition) at 10uM” value did it give?
A: The value was -51.8%.

Q: For `CCS(=O)(=O)NCc1nnc2n1-c1ccc(Cl)cc1C(c1ccccc1)=NC2`, which “hERG current change (%, negative = inhibition) at 10uM” value is on record?
A: Its value is 12.6%.

Q: With `O=[N+]([O-])c1cccc(S(=O)(=O)c2ccc(NCCOCCO)c([N+](=O)[O-])c2)c1` as the compound, how does the “hERG current change (%, negative = inhibition) at 10uM” value read?
A: Its value is -38.3%.

Q: `CC(=O)c1ccc(C(=O)N2CCC(CO)(Cc3cccc(C(F)(F)F)c3)CC2)cc1` was tested. Which “hERG current change (%, negative = inhibition) at 10uM” value did it give?
A: The value was -74.6%.

Q: For `CCC1(C)Cc2c(sc3nnn(CC(=O)Nc4cccc5ccccc45)c(=O)c23)CO1` (stereo not shown), which “hERG current change (%, negative = inhibition) at 10uM” value is on record?
A: The value was 3.09%.

Q: How did the “hERG current change (%, negative = inhibition) at 10uM” value turn out when `O=C(c1ccccc1)c1cc(-c2ccccn2)c(N2CCOCC2)s1` was run?
A: The value was -29.4%.

Q: `CCCC(=O)N1CCCC(C(=O)c2ccc(OC)c(OC)c2)C1` (stereo not shown) was tested. Which “hERG current change (%, negative = inhibition) at 10uM” value did it give?
A: The value was 12.7%.

Q: With `CO/N=C/NC(=O)Cc1cn(-c2ncc(C(F)(F)F)cc2Cl)c2ccccc12` as the compound, how does the “hERG current change (%, negative = inhibition) at 10uM” value read?
A: The value was 3.84%.

Q: For `CCN1CCN(CCCNC(=O)c2cc3sccc3n2CC)CC1`, which “hERG current change (%, negative = inhibition) at 10uM” value is on record?
A: Its value is -40.8%.

Q: With `O=C(C1CC(=O)N(c2ccccc2)C1)N1CCCCCC1` (stereo not shown) as the compound, how does the “hERG current change (%, negative = inhibition) at 10uM” value read?
A: Its value is 13%.

Q: `CSc1ccccc1OCc1cc(C(=O)N2CCN(C)C(c3ccccc3)C2)no1` (stereo not shown) was tested. Which “hERG current change (%, negative = inhibition) at 10uM” value did it give?
A: Its value is -5.98%.

Q: Which “hERG current change (%, negative = inhibition) at 10uM” value does the source give for `CC(C)(C)C1CCc2c(sc(NC(=O)c3ccco3)c2C(N)=O)C1` (stereo not shown) here?
A: Its value is 19.8%.

Q: `Cc1ccc(-c2nnc(SCC(=O)N(C)C)nc2-c2ccc(C)cc2)cc1` was tested. Which “hERG current change (%, negative = inhibition) at 10uM” value did it give?
A: The value was -67.9%.

Q: With `CN(CC1CCCN(CCc2ccc(Cl)cc2)C1)C(=O)c1ccc2nc[nH]c2c1` (stereo not shown) as the compound, how does the “hERG current change (%, negative = inhibition) at 10uM” value read?
A: The value was -34.1%.

Q: Which “hERG current change (%, negative = inhibition) at 10uM” value does the source give for `O=C(NC(=S)Nc1ccc(Oc2ccc(Cl)cc2)cc1)c1ccccc1` here?
A: Its value is 10.7%.

Q: For `CCc1ccc(NC(=O)CN(c2cc(C)cc(C)c2)S(=O)(=O)c2c(C)[nH]c(=O)[nH]c2=O)cc1`, which “hERG current change (%, negative = inhibition) at 10uM” value is on record?
A: The value was -33.7%.

Q: Which “hERG current change (%, negative = inhibition) at 10uM” value does the source give for `O=S(=O)(NCCCc1ccccc1)c1ccc(Br)cc1` here?
A: Its value is -9.3%.

Q: How did the “hERG current change (%, negative = inhibition) at 10uM” value turn out when `COC(=O)c1nnn(CC(=O)NC(=O)Nc2cccc(Cl)c2C)c1C(=O)OC` was run?
A: Its value is -0.536%.

Q: `Cc1cc(C(F)F)n2ncc(C(=O)N3CCC(C(N)=O)CC3)c2n1` was tested. Which “hERG current change (%, negative = inhibition) at 10uM” value did it give?
A: Its value is 16.1%.

Q: How did the “hERG current change (%, negative = inhibition) at 10uM” value turn out when `CCCCNC(=O)c1ccc(CNS(=O)(=O)c2ccc(Br)cc2)cc1` was run?
A: Its value is 2%.

Q: For `COc1cc(CCC(=O)OCC(=O)Nc2ccc(Br)cc2F)cc(OC)c1OC`, which “hERG current change (%, negative = inhibition) at 10uM” value is on record?
A: Its value is -11.6%.

Q: `COC(=O)c1ccc(Nc2cc(C)nc3ccc(C)cc23)cc1.Cl` was tested. Which “hERG current change (%, negative = inhibition) at 10uM” value did it give?
A: The value was -55.6%.

Q: For `OC(CNCCC(c1ccccc1)c1ccccc1)COc1ccccc1` (stereo not shown), which “hERG current change (%, negative = inhibition) at 10uM” value is on record?
A: Its value is -71.4%.

Q: Which “hERG current change (%, negative = inhibition) at 10uM” value does the source give for `Cc1cc(-c2cccs2)c2c(n1)sc1c(=O)[nH]c(=O)[nH]c12` here?
A: The value was 5.3%.

Q: Which “hERG current change (%, negative = inhibition) at 10uM” value does the source give for `Cc1cc(C)nc(SCc2ccc([N+](=O)[O-])cc2)n1` here?
A: The value was -17%.

Q: How did the “hERG current change (%, negative = inhibition) at 10uM” value turn out when `Cc1ccc(NC(=O)CSCc2ccco2)cc1` was run?
A: The value was 21.7%.

Q: Which “hERG current change (%, negative = inhibition) at 10uM” value does the source give for `Cc1ccc(Cn2c(SCC(=O)N/N=C/c3ccc(C)o3)nc3ccccc32)cc1` here?
A: The value was -61.1%.

Q: How did the “hERG current change (%, negative = inhibition) at 10uM” value turn out when `C=CCn1c(COc2cccc3cccnc23)nnc1SCC(=O)O` was run?
A: Its value is 12.7%.

Q: How did the “hERG current change (%, negative = inhibition) at 10uM” value turn out when `COC(=O)c1ccc(CSc2nnc3c(n2)[nH]c2ccccc23)cc1` was run?
A: Its value is -23.1%.

Q: How did the “hERG current change (%, negative = inhibition) at 10uM” value turn out when `COC(=O)c1ccc(OCC(O)CN2CCC(C)CC2)cc1` (stereo not shown) was run?
A: Its value is -15.3%.

Q: For `Cc1cccc2c1N(C)C(=O)C2=O`, which “hERG current change (%, negative = inhibition) at 10uM” value is on record?
A: Its value is 17.1%.

Q: How did the “hERG current change (%, negative = inhibition) at 10uM” value turn out when `Cn1cc(CNCc2ccccc2OCC(O)CN2CCc3ccccc3C2)cn1` (stereo not shown) was run?
A: Its value is -0.11%.

Q: `O=C(CSc1nnc(-c2ccc(Cl)cc2)n1Cc1ccco1)NCc1ccc2c(c1)OCO2` was tested. Which “hERG current change (%, negative = inhibition) at 10uM” value did it give?
A: Its value is -75.3%.
